Of roughly 7,900 targets only a part is listed; those with a hit were picked by preference. About 0.6% of all pairs of compound and target were hits.
The targets below were run with COC1=CC=C(C=C1)CN2C=CC3=C2C=C(C=C3)C(=O)NO (assay: log2 fold change, soluble protein after heating vs DMSO (PISA); higher = thermal stabilisation; K562 cells, 10 uM, 30 min; active = over 0.2 and 3.5 SD of the protein, either way, in both replicates (recomputed)).
In short: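 Thermal stability values are relative to control samples and come from duplicates. They are expressed as log2 fold changes. For measurement, K562 cells (2×10^6 cells/mL) received 10 μM compound for 30 min, and aliquots were heated for 3 min over 48°C-58°C, pooled, and extracted at 4°C in PBS with 0.5% NP-40. Soluble protein, the supernatant after 21,000xg for 90 min, was quantified by TMTpro 16plex LC-MS/MS with equalised channel sums.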

Chain of UniProt Q96I59 (Q96I59 whole entry, looked up): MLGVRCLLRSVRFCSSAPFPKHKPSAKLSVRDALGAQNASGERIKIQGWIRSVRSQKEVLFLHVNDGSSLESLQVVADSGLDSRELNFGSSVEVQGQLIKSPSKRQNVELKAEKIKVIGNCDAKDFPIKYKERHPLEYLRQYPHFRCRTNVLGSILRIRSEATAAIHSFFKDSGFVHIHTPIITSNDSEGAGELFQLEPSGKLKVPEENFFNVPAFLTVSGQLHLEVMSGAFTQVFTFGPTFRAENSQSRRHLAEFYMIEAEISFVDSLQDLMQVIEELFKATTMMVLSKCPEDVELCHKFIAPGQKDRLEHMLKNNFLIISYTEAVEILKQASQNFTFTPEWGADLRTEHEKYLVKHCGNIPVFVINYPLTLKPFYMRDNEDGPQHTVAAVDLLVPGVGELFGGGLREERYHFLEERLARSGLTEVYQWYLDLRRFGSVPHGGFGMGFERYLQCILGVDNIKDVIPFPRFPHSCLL
Chain of UniProt Q96IV0 (Q96IV0 whole entry, looked up): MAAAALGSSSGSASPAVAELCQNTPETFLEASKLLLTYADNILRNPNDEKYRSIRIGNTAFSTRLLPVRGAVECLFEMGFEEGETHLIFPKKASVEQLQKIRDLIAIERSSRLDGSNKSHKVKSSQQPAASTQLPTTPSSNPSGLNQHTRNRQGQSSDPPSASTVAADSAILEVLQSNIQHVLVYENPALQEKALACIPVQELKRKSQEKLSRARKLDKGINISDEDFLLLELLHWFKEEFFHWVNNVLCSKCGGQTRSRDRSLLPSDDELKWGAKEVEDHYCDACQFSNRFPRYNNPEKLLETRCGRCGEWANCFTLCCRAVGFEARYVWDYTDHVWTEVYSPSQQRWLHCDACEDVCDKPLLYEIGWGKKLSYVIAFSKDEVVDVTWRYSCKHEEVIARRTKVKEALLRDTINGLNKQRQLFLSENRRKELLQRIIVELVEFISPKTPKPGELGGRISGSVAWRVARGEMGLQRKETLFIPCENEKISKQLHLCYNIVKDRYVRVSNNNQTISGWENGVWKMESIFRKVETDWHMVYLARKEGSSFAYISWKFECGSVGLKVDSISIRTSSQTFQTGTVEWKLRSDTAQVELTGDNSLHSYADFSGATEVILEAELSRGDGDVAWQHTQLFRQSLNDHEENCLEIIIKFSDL
Chain of UniProt O95169 (O95169 whole entry, looked up): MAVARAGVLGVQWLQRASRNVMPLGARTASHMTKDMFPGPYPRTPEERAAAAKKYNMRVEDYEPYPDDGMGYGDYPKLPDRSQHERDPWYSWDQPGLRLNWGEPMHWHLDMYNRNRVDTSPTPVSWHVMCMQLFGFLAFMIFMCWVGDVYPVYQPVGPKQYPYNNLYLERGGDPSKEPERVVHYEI
Chain of UniProt Q08J23 (Q08J23 whole entry, looked up): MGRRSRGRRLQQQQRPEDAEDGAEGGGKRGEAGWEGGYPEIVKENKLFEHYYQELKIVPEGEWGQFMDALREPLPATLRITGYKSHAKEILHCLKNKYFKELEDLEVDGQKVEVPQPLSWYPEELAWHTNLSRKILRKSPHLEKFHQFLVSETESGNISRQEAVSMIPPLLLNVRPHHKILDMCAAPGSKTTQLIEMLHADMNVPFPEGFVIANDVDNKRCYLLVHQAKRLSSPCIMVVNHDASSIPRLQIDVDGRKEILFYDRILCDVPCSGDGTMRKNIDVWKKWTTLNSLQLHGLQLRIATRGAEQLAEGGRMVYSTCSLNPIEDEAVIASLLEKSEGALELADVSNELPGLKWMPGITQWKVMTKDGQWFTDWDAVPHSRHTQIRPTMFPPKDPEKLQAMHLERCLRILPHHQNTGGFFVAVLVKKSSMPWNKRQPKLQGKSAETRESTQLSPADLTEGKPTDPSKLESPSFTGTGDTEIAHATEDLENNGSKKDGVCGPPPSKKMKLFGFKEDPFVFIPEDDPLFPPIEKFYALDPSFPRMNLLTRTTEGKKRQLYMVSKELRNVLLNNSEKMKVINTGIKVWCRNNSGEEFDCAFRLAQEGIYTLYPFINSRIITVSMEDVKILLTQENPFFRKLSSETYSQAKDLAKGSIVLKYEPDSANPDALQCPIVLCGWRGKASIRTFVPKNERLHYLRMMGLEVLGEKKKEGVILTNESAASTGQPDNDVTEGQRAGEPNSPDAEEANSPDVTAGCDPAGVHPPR
Chain of UniProt O00567 (O00567 whole entry, looked up): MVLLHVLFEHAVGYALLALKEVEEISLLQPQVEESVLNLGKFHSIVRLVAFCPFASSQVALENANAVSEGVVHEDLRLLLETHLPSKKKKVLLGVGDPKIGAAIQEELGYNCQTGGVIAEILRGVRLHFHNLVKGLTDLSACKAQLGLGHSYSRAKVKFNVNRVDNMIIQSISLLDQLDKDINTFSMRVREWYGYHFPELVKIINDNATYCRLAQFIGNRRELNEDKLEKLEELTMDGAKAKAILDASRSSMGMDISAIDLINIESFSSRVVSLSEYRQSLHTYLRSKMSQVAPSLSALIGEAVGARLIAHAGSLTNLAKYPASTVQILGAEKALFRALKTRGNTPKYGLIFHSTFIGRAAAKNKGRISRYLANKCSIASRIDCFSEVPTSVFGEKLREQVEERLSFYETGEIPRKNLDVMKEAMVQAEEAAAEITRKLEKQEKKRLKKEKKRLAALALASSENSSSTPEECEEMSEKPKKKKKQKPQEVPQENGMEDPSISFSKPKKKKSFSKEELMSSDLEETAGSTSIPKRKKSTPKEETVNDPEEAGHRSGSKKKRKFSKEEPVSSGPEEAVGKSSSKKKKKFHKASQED
Chain of UniProt Q16621 (Q16621 whole entry, looked up): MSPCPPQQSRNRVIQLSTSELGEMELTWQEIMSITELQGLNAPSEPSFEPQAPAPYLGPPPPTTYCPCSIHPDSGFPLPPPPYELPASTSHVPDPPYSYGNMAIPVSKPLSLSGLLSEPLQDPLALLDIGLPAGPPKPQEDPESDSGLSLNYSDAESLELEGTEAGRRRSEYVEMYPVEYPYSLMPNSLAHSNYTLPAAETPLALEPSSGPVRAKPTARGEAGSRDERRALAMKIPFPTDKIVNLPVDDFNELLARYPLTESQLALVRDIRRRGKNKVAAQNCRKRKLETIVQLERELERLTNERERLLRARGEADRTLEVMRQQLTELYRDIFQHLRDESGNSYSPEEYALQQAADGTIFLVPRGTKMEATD
Chain of UniProt Q9H000 (Q9H000 whole entry, looked up): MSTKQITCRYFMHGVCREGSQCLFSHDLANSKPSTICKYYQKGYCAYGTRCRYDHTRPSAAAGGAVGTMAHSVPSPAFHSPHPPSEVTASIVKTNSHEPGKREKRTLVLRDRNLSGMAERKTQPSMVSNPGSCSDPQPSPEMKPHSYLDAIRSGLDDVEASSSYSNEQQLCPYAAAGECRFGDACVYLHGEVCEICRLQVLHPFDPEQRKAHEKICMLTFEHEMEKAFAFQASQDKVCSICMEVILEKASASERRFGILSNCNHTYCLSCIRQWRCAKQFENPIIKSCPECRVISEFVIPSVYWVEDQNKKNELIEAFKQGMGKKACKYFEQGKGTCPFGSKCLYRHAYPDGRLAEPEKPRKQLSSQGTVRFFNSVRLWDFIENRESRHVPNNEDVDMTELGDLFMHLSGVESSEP
Chain of UniProt Q15003 (Q15003 whole entry, looked up): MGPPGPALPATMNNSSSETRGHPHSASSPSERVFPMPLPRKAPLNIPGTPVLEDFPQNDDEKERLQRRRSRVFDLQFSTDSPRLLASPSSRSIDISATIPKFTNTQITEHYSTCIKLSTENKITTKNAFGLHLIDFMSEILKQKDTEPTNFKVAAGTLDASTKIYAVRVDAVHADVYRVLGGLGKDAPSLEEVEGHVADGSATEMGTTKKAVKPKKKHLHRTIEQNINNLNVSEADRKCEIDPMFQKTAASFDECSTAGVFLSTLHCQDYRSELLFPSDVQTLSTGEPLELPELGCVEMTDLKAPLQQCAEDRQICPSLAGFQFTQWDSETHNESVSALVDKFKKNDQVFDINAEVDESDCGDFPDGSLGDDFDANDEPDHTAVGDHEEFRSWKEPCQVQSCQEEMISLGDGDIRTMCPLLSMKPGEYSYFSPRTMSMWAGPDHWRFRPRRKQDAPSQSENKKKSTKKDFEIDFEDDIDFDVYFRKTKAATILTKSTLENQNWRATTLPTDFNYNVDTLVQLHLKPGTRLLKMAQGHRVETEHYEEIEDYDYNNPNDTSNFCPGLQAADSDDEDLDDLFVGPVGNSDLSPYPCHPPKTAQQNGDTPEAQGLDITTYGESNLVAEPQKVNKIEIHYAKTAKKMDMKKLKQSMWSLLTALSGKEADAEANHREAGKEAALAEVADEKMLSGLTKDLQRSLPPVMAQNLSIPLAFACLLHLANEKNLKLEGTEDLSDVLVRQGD
Chain of UniProt P15559 (P15559 whole entry, looked up): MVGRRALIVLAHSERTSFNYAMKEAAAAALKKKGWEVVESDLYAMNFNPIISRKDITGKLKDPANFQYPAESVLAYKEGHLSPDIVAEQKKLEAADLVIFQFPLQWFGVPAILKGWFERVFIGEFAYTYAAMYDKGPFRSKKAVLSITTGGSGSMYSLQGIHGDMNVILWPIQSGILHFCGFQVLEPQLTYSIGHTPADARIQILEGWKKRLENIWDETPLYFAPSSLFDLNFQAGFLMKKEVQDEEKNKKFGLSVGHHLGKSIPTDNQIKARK
Chain of UniProt Q16795 (Q16795 whole entry, looked up): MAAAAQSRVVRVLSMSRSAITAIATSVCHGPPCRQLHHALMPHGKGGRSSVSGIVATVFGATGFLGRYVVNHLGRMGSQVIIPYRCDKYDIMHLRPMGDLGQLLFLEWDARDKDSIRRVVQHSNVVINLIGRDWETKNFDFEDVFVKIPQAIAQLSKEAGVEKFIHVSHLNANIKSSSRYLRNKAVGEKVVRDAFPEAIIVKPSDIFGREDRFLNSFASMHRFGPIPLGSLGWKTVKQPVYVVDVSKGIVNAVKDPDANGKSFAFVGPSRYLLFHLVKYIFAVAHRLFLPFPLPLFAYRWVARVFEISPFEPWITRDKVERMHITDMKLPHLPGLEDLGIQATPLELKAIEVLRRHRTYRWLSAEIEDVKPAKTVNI

log2 fold change, inactive:
NDUFB8 (UniProt O95169) -0.042, MRPS12 (UniProt O15235) 0.018, MKNK1 (UniProt Q9BUB5) 0.021, NELFA (UniProt Q9H3P2) 0.031, MRPS2 (UniProt Q9Y399) -0.052, MRPS16 (UniProt Q9Y3D3) -0.102, NOP56 (UniProt O00567) -0.083, MITD1 (UniProt Q8WV92) 0.059, NDUFS7 (UniProt O75251) -0.009, NARS2 (UniProt Q96I59) -0.213, NDUFA6 (UniProt P56556) 0.097, NDUFA9 (UniProt Q16795) -0.002, NMNAT1 (UniProt Q9HAN9) -0.168, NQO1 (UniProt P15559) 0.062, OTULIN (UniProt Q96BN8) 0.022, NDUFB7 (UniProt P17568) -0.011, MUL1 (UniProt Q969V5) -0.044, MSTO1 (UniProt Q9BUK6) -0.022, NSUN2 (UniProt Q08J23) -0.153, MKRN2 (UniProt Q9H000) 0.024, NFE2 (UniProt Q16621) 0.135, MRPS9 (UniProt P82933) 0.009, NCAPH (UniProt Q15003) -0.03, NGLY1 (UniProt Q96IV0) 0.02

Source: the supplement of paper PMC10849652
